Here are results for 40 compounds from PubChem BioAssay (Tox21).

Inconclusive results are not listed. Calls of active or inactive are those of the source. Calls follow the shape of the dose curve; as a rule, active = well fitted activation curve with a large enough effect in the signal ratio in the repeat runs (not every such curve was filed as active); inconclusive = weak or mixed curves, or effect the other way; inactive = flat fitted curve, though single readings scatter; the % refers to the signal ratio.

Sequence of Bile acid receptor (Homo sapiens) (Q96RI1 whole entry, looked up): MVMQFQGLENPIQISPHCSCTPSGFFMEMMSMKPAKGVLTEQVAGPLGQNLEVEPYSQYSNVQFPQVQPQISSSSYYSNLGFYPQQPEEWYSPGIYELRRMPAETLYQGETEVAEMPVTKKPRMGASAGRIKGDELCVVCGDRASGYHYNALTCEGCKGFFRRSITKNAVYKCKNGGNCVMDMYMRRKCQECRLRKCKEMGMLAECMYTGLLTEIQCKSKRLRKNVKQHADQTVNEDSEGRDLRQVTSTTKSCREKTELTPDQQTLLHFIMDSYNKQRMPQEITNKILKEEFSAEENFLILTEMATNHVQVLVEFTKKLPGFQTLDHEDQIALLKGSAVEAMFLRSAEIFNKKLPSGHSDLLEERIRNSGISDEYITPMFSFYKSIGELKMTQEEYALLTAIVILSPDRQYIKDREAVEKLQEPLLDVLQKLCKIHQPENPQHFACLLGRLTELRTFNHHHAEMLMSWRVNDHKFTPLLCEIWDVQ

The experiment has as its target Bile acid receptor (Homo sapiens) (UniProt Q96RI1). Nature of the experiment: qHTS assay to identify small molecule agonists of the farnesoid-X-receptor (FXR) signaling pathway (AID 743220). Particulars: HEK293T FXR-UAS-bla, beta-lactamase FRET ratio, 16 h; series mostly up to 62.6 µM. An excerpt:
National Center for Advancing Translational Sciences [NCATS]
NIH Chemical Genomics Center [NCGC]
U.S. Environmental Protection Agency [EPA]
National Institutes of Environmental Health Sciences [NIEHS]
National Toxicology Program [NTP]
U.S. Food and Drug Administration [FDA]
The farnesoid-X-receptor (FXR), a nuclear hormone receptor, is highly expressed in liver, intestine, kidney and adrenal cortex. Natural ligands of FXR are the bile acids (Cholic acid, Chenodeoxy cholic acid etc). FXR is an important regulator of diverse metabolic pathways, including the bile acid homeostasis, lipid and glucose metabolisms. FXR regulates the expression of target genes by binding either as a monomer or as a heterodimer with the retinoid X receptor (RXR). Numerous studies have reported that FXR exerts protective function during cholestasis, diabetes, liver regeneration, and cancer. To identify compounds that activate FXR signaling, GeneBLAzer FXR-UAS-bla HEK 293T cell line (Invitrogen, Carlsbad, CA) containing a beta-lactamase reporter gene under the control of a UAS response element was used to screen the Tox21 10K compound library.
Tox21 Assay Protocol Summary:
FXR-bla cells were dispensed at 5000 cells/5uL/well in 1536-well black wall/clear bottom plates using a Multidrop Combi (Thermo Fisher Scientific, Waltham, MA) dispenser. After the assay plates were incubated at 37C and 5% CO2 for 5 h, 23 nL of compounds dissolved in DMSO, positive controls or DMSO only was transferred to the assay plate by a Pintool station (Kalypsys, San Diego, CA). The assay plates were incubated at 37C for 16 h. After 1 uL of LiveBLAzerTM B/G FRET substrate was added using a Bioraptr Flying Reagent Dispenser (FRD) workstation (Beckman Coulter, Indianapolis, IN), the plates were incubated at room temperature for 2 h, and fluorescence intensity was measured by an Envision plate reader (PerkinElmer, Shelton, CT).
Turning to `CCCCC/C=C/C=C/C=O`, the outcome was inactive.
The entry for `CC(C)=CCC/C(C)=C\CO` is “inactive”; for `CCCCc1oc2ccccc2c1C(=O)c1cc(I)c(OCCN(CC)CC)c(I)c1` it is “inactive”.
Then `CC(C)Oc1ccc2c(=O)c(-c3ccccc3)coc2c1`, with “inactive”; and `O=P(O)(O)O`, with “inactive”.
Regarding `CC(CCC(=O)O)(c1ccc(O)cc1)c1ccc(O)cc1`, the result was inactive.
The entry for `C[Si](C)(C)O[Si](C)(C)C` is “inactive”; for `CCCc1c(OCCCCc2nn[nH]n2)ccc(C(C)=O)c1O` it is “inactive”; for `CCCCCCCCCCCO` it is “inactive”.
On to `C=CC(C)(CCC=C(C)C)OC(C)=O` (stereo not given), for which the outcome was inactive.
Then `COc1c(Cl)c(Cl)c(Cl)c(Cl)c1Cl`, with “inactive”; and `O=CCCCC=O`, with “inactive”.
The entry for `CN1C(C(=O)Nc2ccccn2)=C(O)c2ccccc2S1(=O)=O` is “inactive”.
Then `CC1=CCC(C(C)(C)O)CC1` (stereo not given), with “inactive”; and `CN(C)c1nc(N(C)C)nc(N(C)C)n1`, with “inactive”.
With `Nc1ccc(Cl)cc1Cl`, the result was inactive.
The entry for `CC(C)(C)NC(=O)[C@H]1CC[C@H]2[C@@H]3CC[C@H]4NC(=O)C=C[C@]4(C)[C@H]3CC[C@]12C` is “inactive”; for `CCOC(=O)C(C#N)=C(c1ccccc1)c1ccccc1` it is “inactive”.
Then `COc1ccc(C(=O)CC(=O)c2ccc(C(C)(C)C)cc2)cc1`, with “inactive”; and `CCCCCCCCCC(=O)OC`, with “inactive”; and `c1ccc2sc(SSN3CCOCC3)nc2c1`, with “inactive”.
Then `c1ccc2c(c1)c1cccc3ccc4cccc2c4c31`, with “inactive”; and `CN(C)CCC=C1c2ccccc2CCc2ccccc21`, with “inactive”; and `Cc1c(OCC(F)(F)F)ccnc1CS(=O)c1nc2ccccc2[nH]1` (stereo not given), with “inactive”.
Consider `COc1ccc(OC)c(C(O)CNC(=O)CN)c1` (stereo not given), for which the result was inactive.
Turning to `CCCCC(CC)COP(=O)(OCC(CC)CCCC)OCC(CC)CCCC` (stereo not given), the outcome was inactive.
The entry for `OCCO` is “inactive”.
Then `COc1ccccc1/C=C/C=O`, with “inactive”; and `CCC(C)CO` (stereo not given), with “inactive”.
The entry for `CC(C)OC=O` is “inactive”; for `CC(=O)c1ccccn1` it is “inactive”; for `O=C=Nc1ccc(Cc2ccc(N=C=O)cc2)cc1` it is “inactive”.
Consider `C#C[C@]1(O)CC[C@H]2[C@@H]3CCc4cc(OC)ccc4[C@H]3CC[C@@]21C`, for which the outcome was inactive.
Then `Cc1ncc[nH]1`, with “inactive”.
Then `O=CCc1ccccc1`, with “inactive”.
For `O=C(c1ccccc1)c1ccc(O)cc1O`, the outcome was inactive.
The entry for `Nc1ncnc2nc[nH]c12` is “inactive”; for `O=C(Nc1ccc(Cl)cc1)Nc1ccc(Cl)c(Cl)c1` it is “inactive”.
With `O=C(Nc1ccc([N+](=O)[O-])cc1Cl)c1cc(Cl)ccc1O`, the outcome was inactive.
Then `Cc1cc2nc3c(=O)[nH]c(=O)nc-3n(C[C@H](O)[C@H](O)[C@H](O)CO)c2cc1C`, with “inactive”.
